Assay results taken from PubChem BioAssay AID2113 (National Center for Advancing Translational Sciences (NCATS), 2009).
Records with an inconclusive call do not appear. Where a call stands in place of a potency, no number is given. Calls of active or inactive are those of the source. The call rests on the fitted dose curve; in most records, active means well fitted curve in either direction with a large enough effect; inconclusive means small, poorly fitted or top-dose-only effect; inactive means no such curve, though single readings can be large or run the other way.

Target: Lysosomal alpha-glucosidase (Homo sapiens) (UniProt P10253)
Test: Confirmation of Inhibitors and Activators of Human alpha-Glucosidase From Spleen Homogenate;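 on potency: fluorescence of 4-methylumbelliferone released from a fluorogenic glucopyranoside substrate at pH 5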
Details: alpha-glucosidase enzyme activity; series mostly up to 60.5 µM
Outline: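 Fluorogenic assay using human spleen homogenate (1 ug) as enzyme source with 1 mM 4-methylumbelliferyl-alpha-D-glucopyranoside, pH 5.0 citrate buffer, 40 min at 37 C. 4-MU read (Ex 365/Em 440) after NaOH/glycine stop; AC50 from Hill fits.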
Potency means the concentration at half of the fitted maximal effect.

Structure (SMILES) | Potency
CNc1ncnc2c1ncn2[C@H]1C[C@H](OP(=O)(O)O)[C@@H](COP(=O)(O)O)O1 | inactive
CCCn1c(N)c(CC)c(=O)[nH]c1=O | inactive
CC1=CC(=C2C=CC(=O)C=C2)C=C(C)N1C | inactive
COc1ccc(CCn2c(=S)[nH]c(=O)c3nccnc32)cc1OC | inactive
Cc1ccc(C(=O)c2sc3c(c2N)c(=O)[nH]c(=O)n3CCc2ccccc2)cc1 | inactive
CC(=O)c1ccc(N2CCN(S(=O)(=O)c3ccc4[nH]c(=O)[nH]c4c3)CC2)cc1 | inactive
Cn1c(=O)c2c(nc(NCc3ccc4c(c3)OCO4)n2Cc2ccc(F)cc2)n(C)c1=O | inactive
CCCN1CNc2c(c(=O)[nH]c(=S)n2CCc2ccc(C)cc2)C1 | 25.1 µM (active)
CC(=O)c1ccc(N2CCN(C(=O)c3ccc4c(c3)CC(=O)N4)CC2)cc1 | inactive
O=C(COc1ccc2ccccc2c1)N1CCN(C(=O)c2ccco2)CC1 | inactive
O=c1oc2ccccc2cc1-c1csc(Cc2nc3c(s2)CCCC3)n1 | inactive
Nc1cc(=O)[nH]c(=S)n1-c1cccc(C(F)(F)F)c1 | inactive
CCS(=O)(=O)N1Cc2ccccc2CC1C(=O)Nc1ccc(NC(C)=O)cc1 (stereo not drawn) | inactive
CC(C)Cn1c(SCC(=O)N2CCCCC2)nc2ccccc2c1=O | inactive
N#C/C(=C\c1cc(O)c(O)c(O)c1)C(N)=O | inactive
COc1ccc(/C=C\c2nccc3c2[nH]c2ccccc23)cc1 | inactive
CCCN1CNc2c(c(=O)[nH]c(=S)n2CCc2c(OC)cccc2OC)C1 | inactive
O=S(=O)(c1ccccc1)N1CCNCC1 | inactive
